These results are taken from ChEMBL document CHEMBL3988442, “University of Dundee, Small-Polar-MMV Screening Library” (2021).

For some assays here: Potency and affinity values are given separately.

Holding throughout (set-up): scale not given: direction of the effect not stated beside the values
For experiment [1], the target named is Protein translocase subunit SecA (Escherichia coli (strain K12)) (UniProt P10408). Description: Assay to Identify E. coli SecA ATPase Inhibitors. It counts as functional. The note with it: 30 µM.
Experiment [2] addresses T1, Ubiquitin-activating enzyme e1, putative (Leishmania donovani (strain BPK282A1)) (UniProt E9BSI1).
T1 sequence (whole entry): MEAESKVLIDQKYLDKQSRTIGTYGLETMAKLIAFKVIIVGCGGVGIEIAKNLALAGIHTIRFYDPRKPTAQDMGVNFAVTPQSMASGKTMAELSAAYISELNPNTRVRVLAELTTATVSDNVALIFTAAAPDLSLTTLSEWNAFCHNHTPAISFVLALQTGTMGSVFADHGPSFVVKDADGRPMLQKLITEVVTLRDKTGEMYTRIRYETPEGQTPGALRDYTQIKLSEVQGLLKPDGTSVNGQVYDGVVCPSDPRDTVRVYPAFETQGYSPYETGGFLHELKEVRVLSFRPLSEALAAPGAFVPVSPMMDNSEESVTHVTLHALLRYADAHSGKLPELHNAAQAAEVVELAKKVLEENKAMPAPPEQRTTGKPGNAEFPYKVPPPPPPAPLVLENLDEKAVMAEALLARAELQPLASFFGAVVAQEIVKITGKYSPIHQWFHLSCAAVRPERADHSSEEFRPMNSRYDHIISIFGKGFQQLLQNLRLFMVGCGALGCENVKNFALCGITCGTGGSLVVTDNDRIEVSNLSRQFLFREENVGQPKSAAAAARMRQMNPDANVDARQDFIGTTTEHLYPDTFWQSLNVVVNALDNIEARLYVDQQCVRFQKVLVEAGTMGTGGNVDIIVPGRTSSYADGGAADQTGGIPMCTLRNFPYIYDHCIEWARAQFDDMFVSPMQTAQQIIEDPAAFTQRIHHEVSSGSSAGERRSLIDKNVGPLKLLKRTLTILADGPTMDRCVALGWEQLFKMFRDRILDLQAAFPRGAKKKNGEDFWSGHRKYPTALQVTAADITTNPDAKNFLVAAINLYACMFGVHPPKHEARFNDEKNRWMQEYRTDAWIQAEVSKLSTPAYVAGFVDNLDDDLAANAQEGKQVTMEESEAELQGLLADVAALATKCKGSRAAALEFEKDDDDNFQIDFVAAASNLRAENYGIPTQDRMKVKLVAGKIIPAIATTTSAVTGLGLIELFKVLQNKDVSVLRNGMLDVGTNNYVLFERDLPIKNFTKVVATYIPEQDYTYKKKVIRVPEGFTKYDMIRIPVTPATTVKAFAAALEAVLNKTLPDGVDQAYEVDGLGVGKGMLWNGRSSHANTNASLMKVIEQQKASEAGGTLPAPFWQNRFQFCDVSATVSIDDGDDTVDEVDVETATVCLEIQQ
Put plainly: Leishmania donovani Ubiquitin Activating Enzyme (LdE1). The note with it: 30 µM. It counts as functional.

For experiment [3], the target named is T2, Aspartate--tRNA(Asp/Asn) ligase (Mycobacterium tuberculosis (strain ATCC 25618 / H37Rv)) (UniProt P9WFW3). Also: in the data most compounds retested in dose-response had high values.
T2 sequence (whole entry): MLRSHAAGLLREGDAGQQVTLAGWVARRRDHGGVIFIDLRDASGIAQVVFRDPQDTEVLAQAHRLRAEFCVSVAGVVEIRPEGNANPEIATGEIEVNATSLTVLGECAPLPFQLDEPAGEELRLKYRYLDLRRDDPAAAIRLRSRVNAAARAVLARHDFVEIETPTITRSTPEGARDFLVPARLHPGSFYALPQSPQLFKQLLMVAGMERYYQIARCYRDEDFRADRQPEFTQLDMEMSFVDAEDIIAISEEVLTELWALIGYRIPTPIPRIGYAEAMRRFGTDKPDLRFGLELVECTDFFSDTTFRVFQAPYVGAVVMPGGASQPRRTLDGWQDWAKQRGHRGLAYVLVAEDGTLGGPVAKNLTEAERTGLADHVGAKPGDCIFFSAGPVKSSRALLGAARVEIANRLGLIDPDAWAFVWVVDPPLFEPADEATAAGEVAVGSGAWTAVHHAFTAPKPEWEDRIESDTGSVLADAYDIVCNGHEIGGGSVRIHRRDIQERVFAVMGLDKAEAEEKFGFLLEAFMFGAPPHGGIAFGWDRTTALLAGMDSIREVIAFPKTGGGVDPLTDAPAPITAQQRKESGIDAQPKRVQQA
Put plainly: Assay for Asp RNA synthetase-1 from Mycobacterium tuberculosis. The format is functional. The note with it: 30 µM.

In experiment [4] the target is AMP-activated protein kinase, AMPK (Homo sapiens) (UniProt P54646+O43741+P54619+Q9UGJ0+Q9Y478+Q13131+Q9UGI9). Description: AMP-dependent Kinase enzyme assay. An in vitro enzyme assay that detects ADP turnover that is directly proportional to AMPK activity. This uses naive AMPK that is activated during the assay with MK-8722. The note with it: 30 µM. The format is functional.

Experiment [5] deals with Sialic acid-binding Ig-like lectin 9 (Homo sapiens) (UniProt Q9Y336). Description: Hs-Siglec9 ALPHAscreen SOP 20170721. The note with it: 10 µM. For orientation: Bead proximity is the source of the signal in Alpha formats.
Another experiment has as its system Trypanosoma cruzi. Description: Trypanosoma cruzi phosphomannomutase and mannose-1-phosphate guanylyltransferase assay. The format is functional. The note with it: 10 µM.
Experiment [6] has as its target T3, Arginase-2, mitochondrial (Homo sapiens) (UniProt P78540).
T3 sequence (whole entry): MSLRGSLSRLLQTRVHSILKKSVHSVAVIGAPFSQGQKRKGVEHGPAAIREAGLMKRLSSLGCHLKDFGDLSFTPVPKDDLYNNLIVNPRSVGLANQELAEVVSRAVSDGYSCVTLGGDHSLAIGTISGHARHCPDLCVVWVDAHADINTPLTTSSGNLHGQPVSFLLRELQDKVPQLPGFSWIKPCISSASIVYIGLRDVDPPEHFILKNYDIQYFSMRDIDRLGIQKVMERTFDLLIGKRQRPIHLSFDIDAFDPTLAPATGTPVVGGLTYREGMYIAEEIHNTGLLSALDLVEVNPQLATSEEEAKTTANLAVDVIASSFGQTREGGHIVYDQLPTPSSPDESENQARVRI
Description: in vitro enzyme assay to detect the production of urea directly proportional to the activity of Arginase II. Also: in the data most compounds retested in dose-response had high values. The note with it: 33.3 µM. It counts as functional.

Experiment [7] has as its target T4, Proteasome subunit beta (Trypanosoma cruzi) (UniProt O96673).
T4 sequence (whole entry): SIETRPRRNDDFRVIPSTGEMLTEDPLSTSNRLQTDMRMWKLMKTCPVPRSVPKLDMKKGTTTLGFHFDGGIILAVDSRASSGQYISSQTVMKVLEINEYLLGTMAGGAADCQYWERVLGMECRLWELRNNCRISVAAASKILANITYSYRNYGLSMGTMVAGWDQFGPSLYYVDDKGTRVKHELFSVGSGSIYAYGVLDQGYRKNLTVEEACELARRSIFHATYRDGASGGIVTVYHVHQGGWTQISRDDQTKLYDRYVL
Put plainly: Trypanosoma cruzi proteasome chymotrypsin-like activity (TcProtChymo) assay. Also: in the data most compounds retested in dose-response had high values. It counts as functional. The note with it: 9.37 µM.

The species named for the next experiment is Homo sapiens. Description: To identify inhibition of the IFN signalling (Jak-Stat) pathway via expression of an eGFP reporter gene under the control of an IFN-stimulated response element (ISRE) containing MxA promoter. The note with it: 30 µM. It counts as functional. On the technique in general: Reporter assays use an easily measured gene product as a stand-in for the process of interest.

The target in experiment [8] is Shiga toxin 2 (Escherichia coli O157:H7) (UniProt P09385+P09386). Description: E. coli 0.157:H7 Shiga Toxin SOP - stx2 screening assay. It counts as functional. The note with it: 30 µM.
Experiment [9] concerns the target T5, Tyrosyl-tRNA synthetase, putative (Trypanosoma cruzi (strain CL Brener)) (UniProt Q4DSP6).
T5 sequence (whole entry): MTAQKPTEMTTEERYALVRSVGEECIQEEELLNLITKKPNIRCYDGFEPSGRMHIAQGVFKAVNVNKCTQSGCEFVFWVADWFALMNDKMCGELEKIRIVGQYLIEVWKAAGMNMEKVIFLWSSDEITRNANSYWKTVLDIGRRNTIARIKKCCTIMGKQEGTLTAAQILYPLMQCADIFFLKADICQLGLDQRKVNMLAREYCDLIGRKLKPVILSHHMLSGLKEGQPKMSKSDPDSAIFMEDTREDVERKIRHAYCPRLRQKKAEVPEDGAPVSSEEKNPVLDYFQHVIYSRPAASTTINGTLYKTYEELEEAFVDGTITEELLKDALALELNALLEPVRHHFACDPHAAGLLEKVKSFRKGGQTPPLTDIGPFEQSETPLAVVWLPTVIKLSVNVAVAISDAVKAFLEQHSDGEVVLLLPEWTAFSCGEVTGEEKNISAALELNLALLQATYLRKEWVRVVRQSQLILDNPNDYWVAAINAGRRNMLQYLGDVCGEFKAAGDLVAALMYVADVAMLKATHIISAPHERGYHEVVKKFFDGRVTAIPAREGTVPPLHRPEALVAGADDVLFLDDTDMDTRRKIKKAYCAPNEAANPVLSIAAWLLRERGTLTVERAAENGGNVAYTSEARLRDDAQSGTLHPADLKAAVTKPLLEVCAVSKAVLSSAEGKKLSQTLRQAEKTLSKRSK
Put plainly: Trypanosoma cruzi tyrosyl tRNA synthetase (TcYRS) _High Tyrosine SOP. Also: in the data most compounds retested in dose-response had high values. The format is functional. The note with it: 30 µM.

The target of experiment [10] is T5, Tyrosyl-tRNA synthetase, putative (Trypanosoma cruzi (strain CL Brener)). Description: Trypanosoma cruzi tyrosyl tRNA synthetase (TcYRS) SOP. The format is functional. The note with it: 30 µM.
Experiment [11] concerns the target Chromo domain-containing protein 1 (Saccharomyces cerevisiae (strain ATCC 204508 / S288c) (Baker's yeast)) (UniProt P32657). Put plainly: ScCHD-1 Enzyme Inhibition Assay. Also: in the data most compounds retested in dose-response had high values. The note with it: 30 µM. The format is functional.

Sequence of Protein translocase subunit SecA (Escherichia coli (strain K12)) (P10408 whole entry): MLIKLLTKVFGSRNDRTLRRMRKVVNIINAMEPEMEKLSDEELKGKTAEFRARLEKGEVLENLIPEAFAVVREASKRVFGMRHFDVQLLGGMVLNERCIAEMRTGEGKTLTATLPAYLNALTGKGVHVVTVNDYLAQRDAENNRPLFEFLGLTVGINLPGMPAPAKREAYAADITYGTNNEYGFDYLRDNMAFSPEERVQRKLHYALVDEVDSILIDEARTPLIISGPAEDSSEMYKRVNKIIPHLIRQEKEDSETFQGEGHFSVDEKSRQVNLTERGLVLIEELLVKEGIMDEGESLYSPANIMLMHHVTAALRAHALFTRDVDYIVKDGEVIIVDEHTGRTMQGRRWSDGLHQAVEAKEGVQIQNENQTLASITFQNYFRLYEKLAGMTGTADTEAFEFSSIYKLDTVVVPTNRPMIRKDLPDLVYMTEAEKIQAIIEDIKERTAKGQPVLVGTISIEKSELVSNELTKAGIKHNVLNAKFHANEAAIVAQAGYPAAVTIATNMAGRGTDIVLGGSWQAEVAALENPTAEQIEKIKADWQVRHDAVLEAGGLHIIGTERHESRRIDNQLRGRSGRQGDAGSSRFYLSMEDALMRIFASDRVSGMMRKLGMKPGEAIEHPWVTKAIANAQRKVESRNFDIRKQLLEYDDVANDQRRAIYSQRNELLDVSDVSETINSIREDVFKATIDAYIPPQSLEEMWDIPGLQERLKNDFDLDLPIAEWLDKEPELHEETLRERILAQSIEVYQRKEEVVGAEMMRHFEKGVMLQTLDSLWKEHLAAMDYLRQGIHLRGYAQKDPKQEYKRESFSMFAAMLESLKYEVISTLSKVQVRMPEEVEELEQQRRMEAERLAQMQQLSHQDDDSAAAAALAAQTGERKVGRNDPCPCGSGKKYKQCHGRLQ
Sequence of Sialic acid-binding Ig-like lectin 9 (Homo sapiens) (Q9Y336 whole entry): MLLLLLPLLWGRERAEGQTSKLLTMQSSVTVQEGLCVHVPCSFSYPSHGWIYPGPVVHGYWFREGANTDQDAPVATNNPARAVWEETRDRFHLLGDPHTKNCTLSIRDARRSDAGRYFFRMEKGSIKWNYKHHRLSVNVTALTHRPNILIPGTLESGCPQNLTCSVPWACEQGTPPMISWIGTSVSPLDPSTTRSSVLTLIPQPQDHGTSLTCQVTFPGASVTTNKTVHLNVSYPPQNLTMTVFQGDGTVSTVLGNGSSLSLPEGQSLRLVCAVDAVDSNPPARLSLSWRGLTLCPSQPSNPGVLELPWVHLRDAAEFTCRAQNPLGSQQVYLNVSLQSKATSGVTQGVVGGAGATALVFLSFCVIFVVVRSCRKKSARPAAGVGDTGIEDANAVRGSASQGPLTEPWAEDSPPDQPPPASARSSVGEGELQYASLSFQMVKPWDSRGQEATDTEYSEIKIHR
Sequence of Chromo domain-containing protein 1 (Saccharomyces cerevisiae (strain ATCC 204508 / S288c) (Baker's yeast)) (P32657 whole entry, the tested form may be a part): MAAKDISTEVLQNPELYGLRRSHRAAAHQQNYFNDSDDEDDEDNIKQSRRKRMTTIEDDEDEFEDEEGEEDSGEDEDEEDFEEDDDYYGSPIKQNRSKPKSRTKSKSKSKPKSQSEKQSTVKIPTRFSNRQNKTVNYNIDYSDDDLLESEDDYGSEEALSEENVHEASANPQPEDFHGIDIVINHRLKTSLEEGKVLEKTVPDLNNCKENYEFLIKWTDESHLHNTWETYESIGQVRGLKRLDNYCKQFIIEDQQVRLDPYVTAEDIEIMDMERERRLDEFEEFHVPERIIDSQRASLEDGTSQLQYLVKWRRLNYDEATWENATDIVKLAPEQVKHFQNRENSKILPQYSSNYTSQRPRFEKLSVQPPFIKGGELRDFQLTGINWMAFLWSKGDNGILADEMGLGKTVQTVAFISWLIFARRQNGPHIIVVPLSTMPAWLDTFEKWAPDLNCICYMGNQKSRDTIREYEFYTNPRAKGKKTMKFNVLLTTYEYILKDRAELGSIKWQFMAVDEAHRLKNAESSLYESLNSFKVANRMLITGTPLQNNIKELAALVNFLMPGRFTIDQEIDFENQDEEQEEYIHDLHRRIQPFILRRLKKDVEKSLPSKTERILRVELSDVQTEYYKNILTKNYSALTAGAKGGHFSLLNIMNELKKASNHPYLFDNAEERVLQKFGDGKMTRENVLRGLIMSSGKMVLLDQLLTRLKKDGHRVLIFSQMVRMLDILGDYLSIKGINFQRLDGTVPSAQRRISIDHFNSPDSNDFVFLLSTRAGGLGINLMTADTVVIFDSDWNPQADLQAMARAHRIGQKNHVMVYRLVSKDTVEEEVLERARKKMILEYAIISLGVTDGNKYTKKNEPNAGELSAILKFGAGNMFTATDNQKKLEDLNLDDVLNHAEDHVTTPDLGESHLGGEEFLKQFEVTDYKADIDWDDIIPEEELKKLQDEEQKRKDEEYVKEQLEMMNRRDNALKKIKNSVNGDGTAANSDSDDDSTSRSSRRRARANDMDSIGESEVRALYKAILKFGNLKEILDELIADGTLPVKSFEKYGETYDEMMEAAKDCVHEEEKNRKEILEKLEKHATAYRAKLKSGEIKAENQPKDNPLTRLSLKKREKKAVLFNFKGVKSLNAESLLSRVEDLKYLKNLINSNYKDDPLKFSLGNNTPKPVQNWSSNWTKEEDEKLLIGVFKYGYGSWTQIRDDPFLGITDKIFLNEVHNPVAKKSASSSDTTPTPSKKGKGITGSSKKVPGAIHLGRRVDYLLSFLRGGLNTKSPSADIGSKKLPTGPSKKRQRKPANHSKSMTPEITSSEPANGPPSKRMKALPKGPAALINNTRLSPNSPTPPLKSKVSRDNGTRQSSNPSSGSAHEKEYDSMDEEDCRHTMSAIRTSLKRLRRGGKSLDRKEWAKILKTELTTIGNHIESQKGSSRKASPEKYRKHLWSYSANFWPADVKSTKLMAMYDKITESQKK

On to `O=C1CSC(c2ccsc2)c2sccc2N1` (stereo not given), for which the Percent Effect in [1] was -4.83%; in experiment [2], -57.3%; in [3], 4.27%; in experiment [4], 7.24%; in experiment [5], 10.3%; with Trypanosoma cruzi it was -3.34%. Moreover, the Percent Effect in experiment [6] is -4.4%; in [7] it was 7.21%; in the experiment listed under Homo sapiens it was 6.1%; in experiment [8], 5.43%; in experiment [9] it was -1.06%; in experiment [10], -2.56%. Moreover, the Percent Effect in experiment [11] is 106%.

For the compound `O=C(C1CCOC1)N1C[C@H]2CN(Cc3ccccn3)C[C@H]2C1` (stereo not given in full), the Percent Effect is -0.372% in experiment [1]; 13.5% in experiment [2]; -0.474% in experiment [3]; 2.96% in experiment [4]; -5.9% in [5]; 0.293% in the experiment on Trypanosoma cruzi. For the same compound, the Percent Effect in experiment [6] is 6.05%; in experiment [7], 16.2%; in the experiment listed under Homo sapiens, -9.37%; in experiment [8], -2.63%; in experiment [9] it was 6.49%; in experiment [10], 15.4%. In addition, the Percent Effect in experiment [11] is -0.817%.

For `Cc1noc(C)c1CN1CC[C@H]2C[C@@H](c3ccncn3)O[C@@H]2C1`, the Percent Effect in experiment [1] was -2.74%; in experiment [2], 8.11%; in [3] it was -3.25%; in experiment [4], 5.49%; in [5], 1.24%; in the experiment with Trypanosoma cruzi it was 5.57%. Moreover, the Percent Effect was -2.87% in [6]; 14.2% in experiment [7]; 17.1% in the experiment listed under Homo sapiens; 5.98% in [8]; 2.16% in experiment [9]; 17.9% in experiment [10]. Also, the Percent Effect in experiment [11] turned out to be 2.76%.

Turning to `CCNC(=O)NC(=O)CNC1(c2noc(C)n2)CCCCC1`, the Percent Effect is -8.65% in [1]; 15.8% in [2]; 0.329% in [3]; -3.69% in [4]; -6.42% in experiment [5]; 6.91% in the experiment with Trypanosoma cruzi. Moreover, the Percent Effect was -5.92% in [6]; 8.34% in experiment [7]; 6.39% in the experiment filed under Homo sapiens; 4.43% in experiment [8]; 3.19% in [9]; -7.79% in experiment [10]. Moreover, the Percent Effect in [11] was -19.2%.

With `Cc1nc(CN2C[C@@H]3OCCN(c4ncc(F)cn4)[C@@H]3C2)cs1`, the Percent Effect in experiment [1] is 0.0245%; in experiment [2], 5.33%; in [3], -1.08%; in [4], 7.05%; in experiment [5] it was 2.47%; in the experiment with Trypanosoma cruzi, -1.74%. Further, the Percent Effect in experiment [6] was -58.6%; in [7], 11.3%; in the experiment listed under Homo sapiens, -21.1%; in experiment [8] it was 2.24%; in experiment [9] it was 4.17%; in experiment [10], 15%. In addition, the Percent Effect in [11] is -7%.
